Hit rate of the full screen: of about 2,100 compounds, about 590 (28%) were called active. Roughly 42% stayed inconclusive and do not appear here. The call rests on the fitted dose curve; in most records, active means well fitted inhibition curve with a large enough effect; inconclusive means small, poorly fitted or top-dose-only effect; inactive means flat fitted curve, though single readings scatter. Some of the results follow.
The molecules below were run against DNA dC->dU-editing enzyme APOBEC-3F (Homo sapiens) (UniProt Q8IUX4) (assay: qHTS for inhibitors of Vif-A3F interactions: Cherry picks). Conditions: HeLa A3F-eYFP + Vif (tagged APOBEC3F with the HIV-1 protein that degrades it), eYFP fluorescence, 24 h.
Sequence of DNA dC->dU-editing enzyme APOBEC-3F (Homo sapiens) (Q8IUX4 whole entry, looked up): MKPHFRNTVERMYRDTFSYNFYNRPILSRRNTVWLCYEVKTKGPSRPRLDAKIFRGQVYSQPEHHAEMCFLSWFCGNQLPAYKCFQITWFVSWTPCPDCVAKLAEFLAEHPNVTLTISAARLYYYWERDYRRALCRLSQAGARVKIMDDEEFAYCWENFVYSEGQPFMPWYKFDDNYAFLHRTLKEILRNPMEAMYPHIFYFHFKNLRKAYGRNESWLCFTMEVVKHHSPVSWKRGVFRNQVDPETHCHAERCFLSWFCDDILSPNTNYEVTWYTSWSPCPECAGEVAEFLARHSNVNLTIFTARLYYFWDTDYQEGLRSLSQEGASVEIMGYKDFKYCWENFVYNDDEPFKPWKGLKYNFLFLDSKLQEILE
From the text: The recent discovery and characterization of host restriction factors, which provide a potent defense to invading retroviruses, has provided new targets for antiviral drug development. APOBEC3G (A3G) and APOBEC3F (A3F) are potent cytidine deaminases that block HIV-1 replication; HIV-1 expresses the Vif protein, which counteracts A3G and A3F by binding to them and inducing their proteasomal degradation. The Vif-A3G and Vif-A3F interactions provide two potential targets for development of small molecules which can interfere with the ability of Vif to degrade A3G or A3F. […] To identify inhibitors that can interfere with Vif mediated degradation of A3G and A3F, we have developed Hela cell lines that stably express A3G or A3F tagged with eYFP at the C-terminal end (A3G-eYFP or A3F-eYFP, respectively) and Vif. In the absence of an inhibitor, Vif induces degradation of A3G-eYFP and A3F-eYFP, and the cells are not fluorescent. In the presence of an inhibitor, it is expected that Vif will be unable to degrade A3G-eYFP and/or A3F-eYFP, resulting in an increase in yellow fluorescence. In this assay, Vif A3F was screened against the cherry picks ordered from the MLSMR. NIH Chemical Genomics Center [NCGC] NIH Molecular Libraries Probe Centers Network [MLPCN] MLPCN Grant: MH093245 Assay Submitter (PI): Vinay Pathak, National Cancer Institute
A3F-Vif cells were harvested from T225 flask and resuspended in phenol free OPTI-MEM medium with 5% FBS. Then 5 uL of 140,000 cells/mL resuspended cells was dispensed into each well of low base Aurora COC 1,536-well plates (black walled, clear bottom) using a Multidrop Combi dispenser. After overnight culture at 37 deg C with 5% CO2, a total of 23 nL of compounds at 5 selected concentrations from the NPC or positive control (2 mM stock of MG132) in DMSO was transferred to each well of the assay plate using a pintool (Kalypsys, San Diego, CA), and the plates were further incubated at 37 deg C with 5% CO2 for 24 hours. After that, the plates were measured on Acumen Explorer (TTP Lab Tech). The fluorescence was detected by 488 nm/Ex and […].
`O=C(N=c1ccn(-c2nc3ccccc3nc2NS(=O)(=O)c2ccc(Cl)cc2)cc1)c1cccs1` was tested, and the Potency was 13 µM (active). In the case of `CN(C)c1ccc(/C=C(\C#N)c2nc3ccccc3c(=O)[nH]2)cc1`, the Potency is reported as 0.731 µM (active). `O=C(C(=O)N1CCN(c2ccccc2Cl)CC1)c1c[nH]c2ccccc12` was tested, and the max response was 2.85% (inactive). For `COc1cc(OC)c(/C=C/c2ccnc3ccccc23)c(OC)c1`, the Potency was 14.6 µM (active). With `COc1cc(-c2nc3ccc(C)cn3c2NCc2ccccc2)ccc1SC1CCCCC1` the max response was -8.35% (inactive). With `O=C(Cn1ncc(Cl)c(Cl)c1=O)NCC1CCCCC1` the Potency was 15.8 µM (active). `Cc1ccc(-c2csc(NC3OC(=O)c4ccccc43)n2)cc1` (centres undefined) was tested, and the Potency was 14 µM (active). For `CCOC(=O)c1c(-c2ccc(OC)cc2)csc1/N=C/C1=C(O)CCCC1=O`, the max response was -6.09% (inactive). In the case of `CCN1/C(=C/C=C2/SC(=Nc3cccc4ncccc34)N(C)C2=O)Sc2ccccc21`, the Potency is reported as 16.4 µM (active). With `CCOc1ncccc1C(=O)OCc1ccc(C(=O)OC)cc1` the max response was -26.7% (inactive). With `CCn1c(SCC(=O)Nc2cccc(O)c2)nc2c1c(=O)n(C)c(=O)n2C` the max response was 0.997% (inactive). `COC(=O)c1cc(Nc2nc3ccccc3nc2NS(=O)(=O)c2ccc(C)cc2)ccc1Cl` was tested, and the max response was -5.41% (inactive). With `CCN1C(=S)SC(=O)C1=C1C=C(C)N(Cc2ccco2)C(C)=C1` the Potency was 17.7 µM (active). In the case of `Cc1ccc(-c2nc(-c3cc4cccc(OCc5cccc(F)c5)c4oc3=O)no2)cc1`, the Potency is reported as 18.4 µM (active). In the case of `Nc1c(C(=O)Nc2nc3ccccc3s2)sc2nc(-c3cccs3)ccc12`, the Potency is reported as 20.6 µM (active). For `COc1ccccc1OCC(=O)NNC(=O)Nc1ccc(Cl)cc1`, the Potency was 14 µM (active). For `Cc1ccc(S(=O)c2ccc([N+](=O)[O-])c3nonc23)cc1` (centres undefined), the Potency was 18.4 µM (active). In the case of `CCN(CC)S(=O)(=O)c1cc([N+](=O)[O-])ccc1N=Nc1c(O)[nH]c2ccccc12`, the Potency is reported as 16.4 µM (active). In the case of `Cc1cc(/C=C/c2ccnc3ccccc23)ccc1N(C)C`, the Potency is reported as 8.2 µM (active). `COc1cc(-c2noc(C)c2/C=C/c2ccc(OC(C)=O)cc2)cc(OC)c1OC` was tested, and the Potency was 0.627 µM (active). In the case of `CSc1ccc(/C=N/NC(=O)c2ccccc2Cl)cc1`, the max response is reported as -22.8% (inactive). With `Cc1ccc(NC(=O)CSc2ccccc2NC(=O)c2cccc(Cl)c2)cc1Cl` the max response was -5.67% (inactive). `Cc1ccc2nc3sc(C(=O)N4CCCc5ccccc54)c(N)c3cc2c1` was tested, and the Potency was 14 µM (active). `CCC(C)Sc1cccc(-c2nc3cc(C)ccn3c2NC2CCCCC2)c1` (centres undefined) was tested, and the max response was -1.04% (inactive). For `CC(=O)Nc1cccc(-c2ccnc3c2CC(C)(C(=O)NCc2cccs2)O3)c1` (centres undefined), the max response was -24.8% (inactive). `Cc1ccc(F)c(S(=O)(=O)NC(=O)C2(C)CCN2C(=O)Cc2ccc(Cl)cc2Cl)c1` (centres undefined) was tested, and the max response was 0.983% (inactive). With `Cc1ccnc(N/C=C(\C#N)c2nc(-c3cccc(Br)c3)cs2)c1` the Potency was 11.2 µM (active). `CCN(CCCN(C)C)c1ccc(/C=C/c2ccnc3ccccc23)cc1` was tested, and the Potency was 18.4 µM (active). For `O=S(=O)(Nc1cccc2ncccc12)c1cccs1`, the max response was -3.96% (inactive). In the case of `CCOC(=O)c1ccc(NC(=O)Cn2ncc(Cl)c(Cl)c2=O)cc1`, the max response is reported as -29.1% (inactive). `Clc1ccsc1-c1csc(-c2cccnc2)n1` was tested, and the max response was -27.5% (inactive). In the case of `O=C(NC(=S)Nc1c(Cl)cc(Cl)cc1Cl)c1ccccc1`, the max response is reported as -0.292% (inactive). For `C/C(=N\NC(=S)NC(C)C)c1ccc(C(C)(C)C)cc1`, the max response was -1.78% (inactive). `COc1ccc2[nH]cc(/C=C/c3cc[n+](C)cc3)c2c1` was tested, and the Potency was 13 µM (active). In the case of `CC(C)c1ccc(C(=O)NCCCNC(=O)c2cnccn2)cc1`, the max response is reported as 1.42% (inactive). For `Cn1c(N)c(-c2ccccc2)c2ccc([N+](=O)[O-])cc2c1=O`, the Potency was 4.98 µM (active). `CCCC(=O)NC(c1ccc(OC)cc1)c1ccc2cccnc2c1O` (centres undefined) was tested, and the max response was 0.49% (inactive). For `CCN(Cc1ccccc1)c1ccc(/C=C/c2nccc3ccccc23)cc1`, the Potency was 20.6 µM (active). `O=C(O)c1cccc(-c2ccc(/C=N/Nc3ccc([N+](=O)[O-])cc3)o2)c1` was tested, and the Potency was 18.4 µM (active). `COc1ccc(C(=O)/C=C/Nc2ccc([N+](=O)[O-])cc2C)c(OC)c1` was tested, and the Potency was 13 µM (active). In the case of `COc1ccccc1-c1cc(NC=O)c2ncc(-c3ccc(S(C)(=O)=O)cc3)n2c1`, the Potency is reported as 7.04 µM (active). `CC1=C(n2nnc3ccccc32)C(c2ccccc2)C(C#N)=C(N)O1` (centres undefined) was tested, and the max response was -5.98% (inactive). In the case of `CCOC(=O)Cn1c(=O)c(-c2cc(Br)ccc2N)nc2ccccc21`, the Potency is reported as 8.2 µM (active). For `COc1ccc(C(=O)Nc2ccc3c(c2)N(C)C(=O)c2ccccc2S3)cc1OC`, the max response was -28.4% (inactive).
Further: nearly all actives have a fitted effect of over 70% in size.
Potency means the concentration at half of the fitted maximal effect.
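Wherever max response is given: % of control where 0% means no effect; active compounds raise eYFP fluorescence by blocking Vif-driven A3F loss.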
